Assay [1] has as its target Glutathione peroxidase 1 (Homo sapiens) (UniProt P07203). Briefly: Primary qHTS Assay for Inhibitors of Recombinant Selenoprotein Glutathione Peroxidase 1 (GPX1) (AID 1845191). For activity, negative = inhibition: % is set by controls: 0 for no effect and ±100 for the full control effect. Note: nearly all actives have a fitted effect of over 65% in size. In short, it runs like this:
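Recombinant GPX1 (10 nM final) was preincubated with compound for 30 min at room temperature, then reacted with 1 mM GSH, 0.5 mM CHP, 0.5 mM NADPH and 100 nM glutathione reductase; NADPH fluorescence (340/450 nm) was read at 0 and 15 min.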
(In qHTS, concentration-response curves come from the screen itself.)

For assay [2], the target named is Phospholipid hydroperoxide glutathione peroxidase GPX4 (Homo sapiens) (UniProt P36969). Briefly: Primary qHTS Assay for Inhibitors of Recombinant Selenoprotein Glutathione Peroxidase 4 (GPX4) (AID 1845192). For activity change, negative = inhibition: series mostly up to about 50 µM; % is set by controls: 0 for no effect and ±100 for the full control effect. Note: nearly all actives have a fitted effect of over 65% in size. The gist of the method: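 GR-coupled readout: 100 nM GR, 1 mM GSH, 0.5 mM NADPH; NADPH fluorescence (ex 340/em 450 nm) read at t=0 and after 15 min RT. GPX4 200 nM, preincubated 30 min with compound; substrate 0.5 mM CHP.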
Sequence of Phospholipid hydroperoxide glutathione peroxidase GPX4 (Homo sapiens) (P36969 whole entry, looked up): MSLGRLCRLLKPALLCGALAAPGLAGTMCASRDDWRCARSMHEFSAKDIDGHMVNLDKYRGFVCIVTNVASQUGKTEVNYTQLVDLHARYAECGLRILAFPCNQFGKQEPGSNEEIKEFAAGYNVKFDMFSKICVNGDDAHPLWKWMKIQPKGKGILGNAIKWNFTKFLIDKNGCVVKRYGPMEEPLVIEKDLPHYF

Assay [3] addresses Luciferin 4-monooxygenase (Photinus pyralis) (UniProt P08659). Put plainly: Primary firefly luciferase (FLuc) qHTS assay for identification of artifact compounds. (AID 1845220).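 For activity change, negative = inhibition: series mostly up to about 54 µM; plate controls were DMSO vehicle for no effect and no enzyme for full effect.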 Note: nearly all actives have a fitted effect of over 60% in size. In short, it runs like this:
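qHTS, 15 min compound preincubation with substrate (10 uM luciferin, 10 uM ATP) at RT, then 10 nM FLuc; 5 min; luminescence; % inhibition vs no-enzyme/DMSO controls, 4-parameter Hill fit.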

The nature of assay [4]: Primary fluorescence-based thiol-reactive (MSTI) qHTS assay for identification of artifact compounds. (AID 1845221).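 For activity change, negative = thiol reactive: series mostly up to about 54 µM; thiol-reactive compounds lower the probe fluorescence signal.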 Note: nearly all actives have a fitted effect of over 65% in size. Note: potency is the fitted concentration of half-maximal effect. In short, it runs like this: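 MSTI probe at 4 uM final in 2% DMSO/PBS pH 7.4; compounds, 1 h at room temperature in dark. Fluorescence Ex/Em 525/598 nm, normalised to Acetyl-MSTI and MSTI, fitted to 4-parameter Hill.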
Assay [5] relates to Nanoluciferase (engineered Oplophorus gracilirostris luciferase). Put plainly: Primary Nanoluciferase (NLuc) qHTS assay for identification of artifact compounds. (AID 1845222).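 Note: series mostly up to about 54 µM; 0% = DMSO and -100% = no enzyme.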 In short, it runs like this: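 Luminescence read-out of secreted NLuc in S16 cell conditioned medium (1:55); compounds tested with 15 min RT preincubation, then Nano-Glo substrate 1:100, 5 min. % inhibition vs no-enzyme and DMSO controls, 4-parameter Hill fit.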

A short description of assay [6]: Primary redox qHTS assay for identification of artifact compounds. (AID 1845223).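 Note: 0% = DMSO and 100% = reference compound.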 In short, it runs like this: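 Amplex Red (25 uM) and HRP (250 mU/mL) in HBSS, with compounds for 15 min, then 250 uM DTT for 30 min, room temperature, dark. Fluorescence 525/598 nm read; normalized to DMSO and 10 uM DA3003; Hill fit.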

Results on 17 molecules are retold here after PubChem BioAssay (NCATS).

Values without a mark were called inactive. Inconclusive results are not listed. Activity calls are given as the source filed them. Calls come from the whole dose curve; as a rule, active = well fitted curve in the direction sought with a large enough effect; inconclusive = small, poorly fitted or top-dose-only effect, or another doubt; inactive = no such curve, though single readings can be large; an effect the other way counts as inactive or inconclusive.

Sequence of Glutathione peroxidase 1 (Homo sapiens) (P07203 whole entry, looked up): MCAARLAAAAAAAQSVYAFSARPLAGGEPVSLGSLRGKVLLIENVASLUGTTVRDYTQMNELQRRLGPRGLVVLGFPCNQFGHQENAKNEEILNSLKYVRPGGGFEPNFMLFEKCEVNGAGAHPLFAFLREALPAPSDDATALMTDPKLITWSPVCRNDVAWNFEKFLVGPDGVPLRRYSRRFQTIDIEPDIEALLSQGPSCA

For the molecule `CC1(CO)CC[C@]2(C(=O)O[C@@H]3O[C@H](CO)[C@@H](O)[C@H](O)[C@H]3O)CC[C@]3(C)C(=CCC4[C@@]5(C)CC[C@H](O[C@@H]6O[C@H](C(=O)O)[C@@H](O)[C@H](O)[C@H]6O)C(C)(C)C5CC[C@]43C)C2C1` (some centres not stated), the Potency entry in assay [1] and in assay [2] was “inactive” each time. Moreover, the activity change, negative = inhibition in assay [3] was -2.66% [at 11.6 µM]. In addition, the activity change, negative = thiol reactive in assay [4] was -2.52% [at 11.5 µM]. In assay [5], the activity, negative = inhibition was 2.96% [at 11.6 µM]. Further, in assay [6], the redox activity (% of DA3003) was 19.9% [at 11.5 µM].

With `C[C@@H]1O[C@@H](OC[C@H]2O[C@@H](OCC3CCC4CC3C4(C)C)[C@H](O)[C@@H](O)[C@@H]2O)[C@H](O)[C@H](O)[C@H]1O` (some centres not stated), the Potency result in assay [1], in assay [2], in assay [3], in assay [5] and in assay [6] was “inactive” in each case. Further, in assay [4], the Potency is 11.6 µM (active).

Take `CC(=O)OC[C@@]12[C@@H](OC(C)=O)C[C@@H](C)[C@](C)([C@@H]3C[C@H]4C=CO[C@H]4O3)[C@H]1CCC[C@]21CO1`: the Potency result in assay [1], in assay [2], in assay [3], in assay [4], in assay [5] and in assay [6] was “inactive” in each case.

On to `CC1=C2CC3OC3(C)CCC3OC3(C)CC2OC1=O` (configuration not stated), for which the Potency entry in assay [1], in assay [2], in assay [3], in assay [4], in assay [5] and in assay [6] was “inactive” in each case.

On to `CC(C)C1=CC2=CCC3[C@](C)(CCC[C@@]3(C)C(=O)O)C2CC1=O` (some centres not stated), for which the Potency result in assay [1], in assay [2], in assay [3], in assay [4], in assay [5] and in assay [6] was “inactive” throughout.

With `CC1=CCC2C(C)(CO)CCCC2(C)C1CC12OC1C(O)C(CO)=CC2O` (configuration not stated), the Potency entry in assay [1], in assay [2], in assay [3], in assay [4], in assay [5] and in assay [6] was “inactive” throughout.

As to `C[C@]12CCC(=O)C=C1[C@@H](O)C[C@@H]1[C@@H]2[C@@H](O)C[C@@]2(C)[C@H]1CC[C@]2(O)C(=O)CO`, the Potency entry in assay [1], in assay [2], in assay [3], in assay [4], in assay [5] and in assay [6] was “inactive” throughout.

Take `CC(C)(C)c1cc(CN2CCN(CC(O)c3ccc(Cl)cc3)CC2)cc(C(C)(C)C)c1O` (configuration not stated): the Potency entry in assay [1], in assay [2], in assay [3], in assay [4], in assay [5] and in assay [6] was “inactive” in each case.

As to `CC(=O)O[C@@H]1[C@H](O[C@@H]2O[C@H](CO)[C@@H](O)[C@H](O)[C@H]2O)[C@@H](O[C@@H]2O[C@@H](C)[C@H](O)[C@@H](O[C@@H]3O[C@H](CO)[C@@H](O)[C@H](O)[C@H]3O)[C@H]2O)[C@H](OC(=O)C23CCC4(C)C(=CCC5C6(C)CC(O)C(O[C@@H]7O[C@H](C(=O)O)[C@@H](O)[C@H](O)[C@H]7O)C(C)(C(=O)O)C6CCC54C)C2CC(C)(C)CC3O)O[C@@H]1C` (some centres not stated), the figures for the outcome in assay [1] and in assay [3] were “inactive [at 9.52 µM]” and “inactive [at 11.6 µM]”, respectively. Also, the activity change, negative = inhibition in assay [2] is 1.73% [at 9.73 µM]. Besides, in assay [4], the activity change, negative = thiol reactive is 205% [at 11.5 µM]. For the same molecule, in assay [5], the activity, negative = inhibition was 0% [at 11.6 µM]. Further, the redox activity (% of DA3003) in assay [6] is 12.9% [at 11.5 µM].

As for `O=C(O[C@H]1[C@@H]2C=CO[C@@H](O[C@@H]3O[C@H](CO)[C@@H](O)[C@H](O)[C@H]3O)[C@@H]2[C@@]2(CO)O[C@@H]12)c1ccc(O)c(O)c1`, the Potency entry in assay [1], in assay [2], in assay [3], in assay [5] and in assay [6] was “inactive” in each case. The Potency in assay [4] was 3.27 µM (active).

As for `CN1CC[C@@H](NC(=O)Nc2ccc(C#N)cc2)C[C@@H]1c1nc2ccccc2[nH]1`, the Potency result in assay [1], in assay [2], in assay [3], in assay [4], in assay [5] and in assay [6] was “inactive” in each case.

Regarding `C[C@@H]1C[C@H]2[C@@H]3CCC4=CC(=O)C=C[C@]4(C)[C@@]3(F)[C@@H](O)C[C@]2(C)[C@@]1(O)C(=O)COP(=O)(O)O`, the Potency result in assay [1], in assay [2], in assay [3], in assay [4], in assay [5] and in assay [6] was “inactive” in each case.

Take `C[C@@H]1C(=O)O[C@H]2CC34[C@H]5C[C@@H](C(C)(C)C)C36[C@@H](OC(=O)[C@@H]6O)O[C@@]4(C(=O)O5)[C@]21O` (some centres not stated): the Potency entry in assay [1], in assay [2], in assay [3], in assay [4], in assay [5] and in assay [6] was “inactive” each time.

With `CC(C)Nc1cc(-c2c[nH]c(C(=O)N[C@H](CO)c3cccc(Cl)c3)c2)c(Cl)cn1`, the Potency result in assay [1], in assay [2], in assay [3], in assay [4], in assay [5] and in assay [6] was “inactive” throughout.

In the case of `COc1cc([C@H]2OC[C@@H]3[C@@H](c4ccc(O[C@@H]5O[C@H](CO)[C@@H](O)[C@H](O)[C@H]5O)c(OC)c4)OC[C@]23O)ccc1O`, the Potency entry in assay [1], in assay [2], in assay [3], in assay [4], in assay [5] and in assay [6] was “inactive” each time.

As for `O=C1CC(c2ccc([N+](=O)[O-])cc2)=NN1c1ccccc1`, the Potency result in assay [1], in assay [2], in assay [3], in assay [5] and in assay [6] was “inactive” each time. For the same molecule, the Potency in assay [4] is 4.74 µM (active).

`C=CC1(C)CC2=CCC3C(C)(C(=O)O)CCCC3(C)C2CC1OC(C)=O` (configuration not stated): the Potency result in assay [1], in assay [2], in assay [3], in assay [4], in assay [5] and in assay [6] was “inactive” throughout.
